Assay outcomes as filed in PubChem.
Only a selection was taken, and hits are over-represented in it overall.
KDM5B inhibitor – Primary screen for KDM5B Histone Demethylases FDH-coupled qHTS. Lysine-specific demethylase 5B (Homo sapiens), Q9UGL1. KDM5B demethylase, FDH-coupled NADH fluorescence (FDH is formaldehyde dehydrogenase). Potency, µM (doses to about 57.7 µM), hits mostly inhibitors. 220,000 compounds, 2.6% hits. AID 1347165, 2019; active = well fitted inhibition curve with a large enough effect; also: 0% is about no effect; nearly all actives have a fitted effect of over 70% in size
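Coupled FDH/NAD⁺ fluorescence readout. KDM5BΔAP 200 nM final; compound titration, 10 min RT preincubation; substrate mix 12.5 µM H3K4me3, 25 µM 2-OG, 50 µM Fe(II), 100 µM ascorbate, 0.25 mM NAD⁺, 0.25 U/mL FDH; ΔRFU over 30 min.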
* hit, by the source's call; i = inactive; ! = not active in a repeat. Potency is read from the fitted curve at half-maximal effect.

SMILES	KDM5B inhibitor
N#Cc1ccccc1CN1CCN(c2nccc(CCC(F)(F)F)n2)CC1	i
CC1(C(=O)O)CCCCC(=O)N1 (stereo not given)	i
COc1cc(F)ccc1-c1cc(-c2c(C)noc2C)cc2c1C(=O)N(C)C2	32µM*
COc1ccc(N2C(=O)CSC23CCN(C(=O)c2cccc(OC)c2)CC3)cc1	i
CCCCn1c(=O)[nH]c(=O)c2[nH]c(-c3ccc(C#N)cc3)nc21	i
O=C1NC2(CCN(C(=O)Cc3ccccc3)CC2)Oc2ccccc21	i
N#C/C(=C/c1ccc(F)c(F)c1)C(=O)Nc1ccc(Oc2ccc(NC(=O)/C(C#N)=C\c3ccc(F)c(F)c3)cc2)cc1	i
Cc1ccccc1CN1Cc2nc(-c3cccc(C(N)=O)c3)ccc2OCC1=O	32µM*
CCNC(=O)c1cc(NC(=O)CC)cc2nc(C)ccc12	20µM*
Cc1ccccc1NC(=O)CCNc1c(-c2ccc(F)cc2)nc2cnccn12	25µM*
CC(Sc1cc(Cl)ccc1Cl)C(=O)NC(C)(C)C (stereo not given)	i
Cc1ccc(Nc2nc(-c3ccc(S(=O)(=O)N4CCCCC4)cc3)cs2)cc1C	i
O=C(Nc1ccc(O)c(-c2nc3ccccc3o2)c1)c1ccccc1Br	i
COc1ccc(C(C)=O)cc1CC(=O)Oc1cc(Cl)ccc1Cl	i
Cn1nc(C2CCCN2)c2c(C(=O)NCc3ccc(F)cc3)cc(C3CC3)nc21 (stereo not given)	79µM*
COc1ccc2[nH]c(C(=O)NCC(=O)N3CCCCCNC(=O)CC3c3ccccc3)cc2c1 (stereo not given)	28µM*
COC(=O)CCOc1ccc(S(=O)(=O)Nc2cccc(Cl)c2C)cc1	i
Cc1cc(C)cc(NC(=O)Cn2c(N3CCc4ccccc4C3)nc(C)cc2=O)c1	i
CN1CCOc2c(C(=O)NCCC(N)=O)cc(-c3ccccc3F)cc21	32µM*
CCCN1CCc2[nH]cnc2C12CCN(Cc1ccc(C3CCCCO3)o1)CC2 (stereo not given)	i
Cc1ccc(CNC(=O)c2cnn(C)c2-n2cccc2)s1	i
CCn1cnc2c1c(=O)n(CC(=O)NCC1CCCO1)c(=O)n2Cc1ccccc1 (stereo not given)	i
Cn1c(=O)c2c(ncn2CCC(=O)Nc2ccccc2)n(C)c1=O	i
COc1cc2c(cc1OC)C(C[C@H]1CN(C(=O)C(=O)O)CC[C@H]1CC(=O)O)=NCC2	i
O=C(NCc1ccc2c(c1)OCO2)c1n[nH]nc1Nc1ccc(Cl)cc1	i
SMILES	KDM5B inhibitor
CCCCC(=O)N1CCC(OC2CCN(Cc3cccnc3)CC2)CC1	i
CCOc1ccc(N2C(=O)c3cccnc3C2Nc2ccc(C)cc2C)cc1 (stereo not given)	i
CN(C)C[C@@H]1CN(c2ccncn2)C[C@H]1NC(=O)c1ccc(C#N)cc1	i
N/C(=N/O)c1cccc(CN2CCOCC2)c1	i
Cc1ccc(C(=O)NCC(=O)N2CCN(c3ccccn3)CC2)cc1	28µM*
CC(=O)Nc1ccc(S(=O)(=O)Nc2ccc3n(c2=O)C[C@H]2C[C@@H]3CN(Cc3cn(C)c4ccccc34)C2)cc1	i
CCC(Sc1nc2nccnc2c(=O)n1CCc1ccccc1)C(=O)Nc1cccc(OC)c1 (stereo not given)	i
CC(C)c1ccc(NS(=O)(=O)c2ccc3c(c2)-c2oncc2CO3)cc1	i
COc1cccc(CN[C@H]2[C@H](O)[C@H](O)C[C@@H]2c2ccc(N3CCOCC3)nc2)c1	35µM*
CC(=O)NNC(=S)Nc1ccc(C)cc1C	i
Cc1cc(C)n2nc(C(=O)Nc3cc(F)ccc3C)nc2n1	i
CC(C)(C)C(CN1CCCC1)OC(=O)c1ccccc1C(=O)O (stereo not given)	i
CCc1noc(-c2ccn3c(CNC(=O)c4ccc(F)cc4Cl)nnc3c2)n1	i
C[S+](=O)([O-])CCn1ncc2cc(OCC3CCN(c4ncccn4)CC3)ccc21	35µM*
Cc1noc(-c2ccccc2Cl)c1C(=O)NCc1cc(F)cc(F)c1	i
OC1CCC(NCc2ccc(-c3cnc4c(OCc5ccccc5)nccn34)cc2)CC1 (stereo not given)	28µM*
CC(NC(=O)c1ccccc1F)C(C)(C)C (stereo not given)	i
Cn1cc(C(=O)Nc2ccc(Cl)c(Cl)c2)cn1	i
CNC(=O)c1ccc(CN(Cc2ccco2)C(=O)c2cc3ccc(C)cc3[nH]2)cc1	i
CN1CCC(N[C@H]2[C@H](O)[C@H](O)C[C@@H]2c2ccc(N3CCOCC3)nc2)CC1	32µM*
N#CCc1nnc(-c2ccccc2)s1	i
COc1ccc(C(=O)C(C)OC(=O)C2CCCN2)cc1 (stereo not given)	i
COc1ccccc1C(=O)N1CCC(N2CCOCC2=O)CC1	i
CC(NC(=O)c1cccc(S(=O)(=O)Nc2ccc3c(c2)OCO3)c1)c1cccc(Cl)c1 (stereo not given)	i
COc1ccccc1CN1CCCc2nc(C)nc(-c3ccc(O)cc3)c2C1	i
